# Screening results deposited in PubChem by National Center for Advancing Translational Sciences (NCATS).
# Only some compounds are listed: those with a hit (about 15% of all), similar ones and a draw of the others.
# Gal4-VP16 FLuc: counter-screen for ROR gamma inhibitors: Gal4-VP16 reporter; Potency, µM (titrated, usually from 53.6 µM), for inactives: at the highest dose activity, negative = inhibition, actives largely listed as inhibitors; AID 2546; Drosophila S2 Gal4-VP16 UAS-luciferase, luminescence, 20 h; actives 3.5% (n = 310,000);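 note: Gal4-VP16 expression switched on by copper sulfate through the metallothionein promoter; nearly all actives have a fitted effect of over 50% in size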
# RORg inh: inhibitors of mouse ROR gamma transcriptional activity | Drosophila S2 Gal4-RORgamma UAS-luciferase reporter, 20 h | P51450 | Potency, µM (top dose mostly 53.6 µM), inactives show at the top dose activity change, negative = inhibition, usual class: inhibitors | AID 2551 | actives 5.4% (n = 310,000); note: nearly all actives have a fitted effect of over 60% in size
#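 A Gal4/UAS one-hybrid system in insect cells: metallothionein-promoter Gal4–ROR gamma fusion plus Photinus luciferase reporter. Copper sulfate 700 uM final, 20 hr ambient incubation, luminescent detection after 10 min with reagent.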
# 12-LOX inh: blocks human arachidonate 12S-lipoxygenase; Potency, µM (highest dose often 108 µM), for the others: at the top dose activity change, negative = inhibition, actives largely listed as inhibitors; purified 12hLO, xylenol orange hydroperoxide absorbance; actives 1.1% (n = 580,000)
# Target sequence (P18054 whole entry, looked up): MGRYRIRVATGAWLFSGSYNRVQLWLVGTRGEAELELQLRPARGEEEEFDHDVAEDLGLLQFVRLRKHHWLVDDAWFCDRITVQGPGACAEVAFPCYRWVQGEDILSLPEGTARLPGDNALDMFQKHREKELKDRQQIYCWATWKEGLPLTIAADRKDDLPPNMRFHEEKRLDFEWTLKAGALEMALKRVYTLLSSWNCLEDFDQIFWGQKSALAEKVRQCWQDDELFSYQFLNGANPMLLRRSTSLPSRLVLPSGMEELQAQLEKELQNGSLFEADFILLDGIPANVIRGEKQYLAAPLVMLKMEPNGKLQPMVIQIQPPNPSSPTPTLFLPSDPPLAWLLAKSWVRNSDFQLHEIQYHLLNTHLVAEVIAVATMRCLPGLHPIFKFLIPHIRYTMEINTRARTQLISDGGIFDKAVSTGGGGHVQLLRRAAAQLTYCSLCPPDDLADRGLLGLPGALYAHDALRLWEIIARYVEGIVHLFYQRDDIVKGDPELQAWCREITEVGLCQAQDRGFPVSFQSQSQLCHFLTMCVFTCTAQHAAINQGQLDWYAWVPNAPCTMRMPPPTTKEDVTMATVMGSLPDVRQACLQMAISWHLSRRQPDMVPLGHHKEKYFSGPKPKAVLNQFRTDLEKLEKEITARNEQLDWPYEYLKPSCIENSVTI
#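 Purified human 12hLO at 150 nM in 25 mM Hepes, 0.01% Triton X-100, pH 7.0, preincubated 15 min at room temperature with compound. Reaction started with 40 uM arachidonic acid, 30 min at room temperature. Hydroperoxide measured by Fe-xylenol orange, 573/405 nm absorbance ratio.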
# TDP1 cell CPT: growth inhibition of DT40 Tdp1-/-;hTDP1 cells with camptothecin (screen for TDP1 inhibitors). chicken DT40 Tdp1-/-;hTDP1 cells + 20 nM CPT, ATP luminescence, 48 h. Potency, µM (top dose mostly 46.2 µM), inactives show top-dose activity change, negative = growth inhibition, hits mostly inhibitors. actives 12% (n = 420,000). AID 686979; note: nearly all actives have a fitted effect of over 55% in size
#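 Cell growth measured by CellTiter-Glo luminescence after a minimum 48 h, 37 C compound exposure with 20 nM CPT in Tdp1-knockout DT40 cells stably expressing hTDP1, seeded 400/well; qHTS titration format.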
# DT40 TDP1 no CPT: qHTS for Inhibitors of human tyrosyl-DNA phosphodiesterase 1 (TDP1): qHTS in cells in absence of CPT; Potency, µM (highest dose often 46.2 µM), for the others: at the highest dose activity change, negative = growth inhibition, hits mostly inhibitors; actives 15% (n = 420,000); DT40 Tdp1-/- hTDP1 cells, no CPT, ATP luminescence, 48 h; note: nearly all actives have a fitted effect of over 55% in size
#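 Readout: luminescence from CellTiter-Glo after 30 min in the dark at RT. Cells: DT40 Tdp1-/- with stable hTDP1, 400/well. Exposure: compounds alone, ≥48 hr, 37 °C.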
# ELG1 repair inh: inhibitors of ELG1-dependent DNA repair in HEK293T cells. HEK293T ELG1-luciferase reporter, luminescence, 16 h; DNA damage induced by 5-fluorouridine. Potency, µM (titrated, usually from 46.1 µM), inactives show at the top dose activity change, negative = inhibition, most hits filed as inhibitors. actives 2.3% (n = 330,000). AID 504467; note: nearly all actives have a fitted effect of over 55% in size
#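 Overnight (16 hr) co-exposure of 2,000 cells/well to 5-fluorouridine and compound at 37 °C preceded detection. Luciferase was quantified via ONE-Glo luminescence; loss of signal denotes inhibition.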
# Numbers without * were called inactive; ? = inconclusive; · = not tested or not shown; [ ] = remark or other dose. Calls come from the whole dose curve; as a rule, active = well fitted curve in the direction sought with a large enough effect; inconclusive = small, poorly fitted or top-dose-only effect, or another doubt; inactive = no such curve, though single readings can be large; an effect the other way counts as inactive or inconclusive. % is set by controls: 0 for no effect and ±100 for the full control effect; potency is the fitted concentration of half-maximal effect.
SMILES,Gal4-VP16 FLuc,RORg inh,12-LOX inh,TDP1 cell CPT,DT40 TDP1 no CPT,ELG1 repair inh
COc1ccc(CNC(=O)[C@@]23CCCC[C@H]2N(C)C(=O)CC3)cc1,·,·,-9.3%,·,·,·
O=C(Nc1ccc(OCC(=O)N2CCOCC2)cc1)c1cncc(Br)c1,-0.5%,-0.4%,-3.7%,?,?,9.2µM*
Cc1cc(=O)n(CC(=O)N2CCN(c3ccccc3F)CC2)c2c1c(C)nn2C,·,·,6.8%,16.4µM*,8.2µM*,·
S=c1[nH]nc(Cc2c[nH]c3ccccc23)o1,-12.8%,-6.9%,?,-21.3%,-1.3%,2.5%
Cc1cccc(NC(=O)CN(C)S(=O)(=O)c2cccc3cccnc23)c1,-3.6%,39.6%,12.0%,?,-23.3%,-10.9%
CCOC(=O)c1ccc2ncc(C(=O)OCC)c(Nc3cccc(C(C)=O)c3)c2c1,·,·,3.1%,·,·,·
CC(=O)c1cccc(NC(=O)c2n[nH]c(=O)c3ccccc23)c1,·,·,-74.1%,·,·,·
Cc1ccc(C(=O)c2cn(Cc3ccccc3C)c3nc(C)ccc3c2=O)cc1,·,·,-19.7%,20.6µM*,20.6µM*,·
Cc1c(/C=N/NC(=O)c2ccccc2O)c2ccccn2c1C(=O)c1ccc(F)cc1,-27.8%,-1.3%,-25.7%,?,23.1µM*,23.1µM*
Clc1ccc(C2=CC(c3ccco3)n3ncnc3N2)cc1 (configuration not stated),-17.5%,?,?,-17.6%,?,-5.7%
COc1ccccc1-c1noc(-c2ccc(N3CCC(C)CC3)c([N+](=O)[O-])c2)n1,·,·,-3.9%,?,13µM*,·
O=C(CN1CCCCC1)NNc1nc(-c2ccccc2)c2cc(Cl)ccc2n1,3.98µM*,5.01µM*,10.0%,?,?,1.8%
CCS(=O)(=O)Nc1cccc(C2=NN(C(C)=O)C(c3cccs3)C2)c1 (configuration not stated),8.7%,3.7%,6.1%,5.6%,-24.8%,?
CN(Cc1cc(C[C@@H]2C[C@H](NCc3cccnc3)C2(C)C)no1)c1ccccc1,·,·,19.1%[176 µM],·,·,·
COc1ccc(NC(=O)c2cncc(Br)c2)c(S(=O)(=O)N2CCOCC2)c1,-1.3%,0.2%,0.0%,?,?,11.2µM*
COc1ccccc1NS(=O)(=O)c1ccc(C)c(C(=O)NC2CCN(Cc3ccccc3)CC2)c1,·,·,1.7%,20.6µM*,16.4µM*,-11.6%
C#CCCOC(=O)N1C2=NC(C(=O)OC)=C(C(=O)OC)[C@@H]3N(Cc4ccccc4)c4ccccc4[C@]23C[C@H]1C(=O)OC,-9.1%,27.5%,·,16.4µM*,?,-4.3%
O=S(=O)(c1ccccc1)c1cc(O)ccc1O,4.3%,18.7%,-14.0%,3.26µM*,7.31µM*,6.4%
O=C(NCCSc1c(-c2ccc(Cl)cc2)[nH]c2ccccc12)c1ccc(S(=O)(=O)N2CCOCC2)cc1,·,·,-2.8%,3.66µM*,3.66µM*,·
CCOc1ccc(C2(c3cccc(F)c3)CCCCC2)cc1,·,·,18.2%,·,·,·
N=c1c2ccccc2nc2n1CCCCCCCCCCC2,·,·,?,5.17µM*,7.31µM*,·
COc1cc2c(cc1OC)C(=O)N1[C@H]3c4ccccc4OC[C@@H]3[C@H](c3ccccc3)[C@]1(C)C(=O)N2,·,·,-5.4%,?,14.6µM*,-13.1%
S=C1NC[C@H](c2ccccc2)N1CC1CCCCC1,4.47µM*,1.12µM*,?,20.6µM*,23.1µM*,-13.3%
CC1=NN(c2ccccc2)C(=O)/C1=C/c1cccc(C)c1,1.1%,32.9%,0.0%,?,?,3.3%
Cc1nc2c3cc(F)ccc3n(CCN3CCCCC3)c2s1,-18.7%,-2.5%,0.1%,6.51µM*,7.31µM*,0.2%
Cc1cc(NC(=O)c2cc(-c3ccc(C)s3)nc3ccccc23)no1,3.0%,28.6%,?,?,?,-3.9%
CCOC(=O)c1cc2c(=O)n3ccccc3nc2n(Cc2ccco2)c1=NC(=O)c1ccccc1OC,4.5%,-33.8%,?,16.4µM*,13µM*,?
